Compounds without any hit were thinned out: in the full panel of roughly 83,000, 20% have a hit.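 48-hour exposure, single concentration, 96-well plates; percent growth endpoint where 0 means no net growth. Active: below 10.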 Values without a mark were called inactive. Activity calls are given as the source filed them.
How the values were obtained:
Assay in all cases: NCI-60 one-dose screen, 48 h (100 = growth as untreated, 0 = no growth, -100 = all killed)
Details in all cases: 10 µM unless noted
NCI-H23 lung = system: NCI-H23 lung
NCI-H226 lung = system: NCI-H226 lung
NCI-H322M lung = system: NCI-H322M lung
HOP-62 NSCLC = system: HOP-62 NSCLC
NCI-H460 lung = system: NCI-H460 lung
HOP-92 NSCLC = system: HOP-92 NSCLC
NCI-H522 lung = system: NCI-H522 lung
A549/ATCC NSCLC = system: A549/ATCC NSCLC
786-0 renal = system: 786-0 renal
COLO 205 colon = system: COLO 205 colon
DU-145 prostate = system: DU-145 prostate
K-562 leukemia = system: K-562 leukemia
MALME-3M melanoma = system: MALME-3M melanoma
MDA-MB-231 breast = system: MDA-MB-231 breast
RXF 393 renal = system: RXF 393 renal
SF-268 CNS = system: SF-268 CNS
SF-295 CNS = system: SF-295 CNS
SF-539 CNS = system: SF-539 CNS
UACC-257 melanoma = system: UACC-257 melanoma
M14 melanoma = system: M14 melanoma

| Compound | growth (NCI-H23 lung) | growth (NCI-H226 lung) | growth (NCI-H322M lung) | growth (HOP-62 NSCLC) | growth (NCI-H460 lung) | growth (HOP-92 NSCLC) | growth (NCI-H522 lung) | growth (A549/ATCC NSCLC) | growth (786-0 renal) | growth (COLO 205 colon) | growth (DU-145 prostate) | growth (K-562 leukemia) | growth (MALME-3M melanoma) | growth (MDA-MB-231 breast) | growth (RXF 393 renal) | growth (SF-268 CNS) | growth (SF-295 CNS) | growth (SF-539 CNS) | growth (UACC-257 melanoma) | growth (M14 melanoma) |
| --- | --- | --- | --- | --- | --- | --- | --- | --- | --- | --- | --- | --- | --- | --- | --- | --- | --- | --- | --- | --- |
| CC(C)C[C@@H](NC(=O)[C@@H](Cc1ccccc1)NC(=O)c1cnccn1)B1O[C@H]2[C@H](O)[C@@H](C(=O)NCCCC[C@@H]3NC(=O)[C@@H](Cc4ccccc4)NC(=O)[C@H](CC(=O)O)NC(=O)CNC(=O)[C@H](CCCN=C(N)N)NC3=O)O[C@@H](CN)[C@H]2O1 | -29.2% (active) | -45.8% (active) | 6.41% (active) | -50.5% (active) | -44.6% (active) | -70.4% (active) | -67.9% (active) | -55.2% (active) | -12.8% (active) | -81.1% (active) | -8.32% (active) | 2.76% (active) | -20.6% (active) | -9.73% (active) | -85.9% (active) | -37.1% (active) | -73.5% (active) | -31.9% (active) | -28% (active) | -0.783% (active) |
| CCCCN1CCCCn2c1nc1c2c(=O)n(C)c(=O)n1C | 108% | 104% | 110% | 103% | 101% | 95.7% | 90.1% | 89% | 100% | 114% | 105% | 91.2% | 116% | 103% | 108% | 105% | 106% | 116% | 97% | 106% |
| C=C1C(=O)O[C@H]2[C@H]1CC/C(COC(=O)NCc1cc3ccccc3[nH]1)=C\CC[C@@]1(C)O[C@@H]21 | 35.8% | 64.5% | 88.3% | 58.3% | 55.3% | -14.3% (active) | -84.4% (active) | 77.4% | -84.5% (active) | -52.2% (active) | 1.16% (active) | -5.26% (active) | -59.4% (active) | -42.5% (active) | -86.2% (active) | 59.3% | 90.1% | -46.2% (active) | 46.2% | -27.9% (active) |
| CC(=O)NC1=C(C#N)C(c2ccccc2Cl)c2c(ccc3ccccc23)O1 (stereo not given) | 76.2% | 83.5% | 86.8% | 59.2% | 39.1% | 72.5% | 39.2% | 67.1% | 82.7% | 79.5% | 89.1% | 19.4% | 48.4% | 66.6% | 77.2% | 68.5% | 25.7% | 58.4% | 76.7% | 31.1% |
| C=C(C)[C@@H]1CC[C@]2(C=O)CC[C@]3(C)[C@H](CC[C@@H]4[C@@]5(C)C/C(=C/c6cccnc6)C(=O)C(C)(C)[C@@H]5CC[C@]43C)[C@@H]12 | 75.6% | 91.3% | 100% | 119% | 85.7% | 83.9% | 72% | 57.1% | 101% | 95.5% | 92.1% | 32.3% | 88.1% | 93.8% | 83.2% | 85.8% | 86.9% | 96.5% | 84.5% | 78.5% |
| COc1ccc(OCC(CO)N2CCN(c3ccccc3)CC2)cc1 (stereo not given) | 103% | 106% | 115% | 118% | 116% | 81.2% | 99.4% | 100% | 101% | 96.3% | 111% | 126% | 82.7% | 97% | 119% | 95.8% | 101% | 98.5% | 96.1% | 99.8% |
| COC(=O)CNc1nc(N(C)O)nc(N(C)O)n1 | 48.7% | 61.3% | 54.6% | 34.2% | 17.7% | 35.2% | 53.2% | 46.5% | 25.9% | 12.7% | 34.7% | 35% | 97.6% | 43% | 47.2% | 34.3% | 45.2% | 47.5% | 76.9% | 46% |
| Nc1c2c(nc3ccc(Br)cc13)CC(c1ccccc1)CC2=O (stereo not given) | 37.7% | 71.2% | 49.1% | 48.9% | 17.1% | 77.9% | 35.6% | 48.5% | 49.6% | 18.6% | 24.2% | 13.4% | 51.9% | 59.6% | 21.8% | 73.3% | 9.76% (active) | 20% | 86.3% | 17.8% |
| CC1(C)CC[C@]2(CO)CC[C@]3(C)C(=CC[C@@H]4[C@@]5(C)CC[C@H](NCO)C(C)(C)[C@@H]5CC[C@]43C)[C@@H]2C1 | -64.8% (active) | 43.1% | 7.27% (active) | -32.1% (active) | -70.5% (active) | 22.2% | -29.5% (active) | -50% (active) | -80% (active) | -71.5% (active) | -49.9% (active) | -36.8% (active) | -76.3% (active) | -80% (active) | -88% (active) | 63.1% | -30.5% (active) | -18.5% (active) | 10.5% | -53% (active) |
| CCCNc1nc(N(C)O)nc(N(C)O)n1 | 41.3% | 62.9% | 41.5% | 16.6% | 11.5% | 45.2% | 37% | 41.3% | 7.79% (active) | 9.94% (active) | 24.9% | 50.7% | 83.2% | 39.5% | 39% | 35.2% | 21.5% | 27.1% | 56.2% | 20.7% |
| NC(N)=N/N=C/c1ccc(-c2ccc(-c3ccc(Cl)cn3)s2)cc1 | 101% | 88.6% | 96.7% | 93.8% | 88.1% | 58.3% | 97.6% | 71.4% | 63.8% | 28.7% | 94.4% | 1.08% (active) | 101% | 76.8% | 59.2% | 88.2% | 102% | 85.9% | 109% | 94.7% |
| Cc1ccc(S(=O)(=O)Nc2ccc(-c3cc(-c4cccc(F)c4)c(C#N)c(N)n3)cc2)cc1 | 55.3% | 36.7% | 72.2% | 53.1% | 93.3% | -39.3% (active) | -71.4% (active) | 33% | 13.4% | 23.9% | 49.4% | 2.53% (active) | 44.4% | 20.6% | -18.2% (active) | 47% | 78.9% | 24% | 41.9% | -8.83% (active) |
| c1cc(N2CCCC2)c2nc(-c3[nH]ncc3Nc3ncnc4[nH]ccc34)[nH]c2c1 | -45.3% (active) | -40.4% (active) | -21.1% (active) | -13.6% (active) | -4.99% (active) | -1.33% (active) | -11.3% (active) | -7.17% (active) | -26.1% (active) | -65.9% (active) | -4.71% (active) | 6.25% (active) | -41.4% (active) | -15.2% (active) | -75.9% (active) | -25.1% (active) | -34% (active) | -54.3% (active) | -12.8% (active) | -77.1% (active) |
| O=c1[nH]ncc(Br)c1Br | -57% (active) | 112% | 94.7% | 90.2% | 65.9% | 62.3% | -41.3% (active) | 69.3% | 71.6% | 22.4% | 54.4% | 3.3% (active) | -7.27% (active) | 28.7% | -85.5% (active) | -18.3% (active) | 102% | 93.5% | -36.7% (active) | -84.8% (active) |
| C=C(C)[C@@H]1CC[C@]2(C(=O)N3CCN(CC)CC3)CC[C@]3(C)[C@H](CC[C@@H]4[C@@](C)(CCC(=O)N5CCN(CC)CC5)[C@H](C(=C)C)CC[C@]43C)[C@@H]12 | 74.4% | 79.6% | 89% | 88.7% | 25.1% | 52.2% | 77.9% | 57.4% | 0.392% (active) | 61.1% | 70.8% | 30.4% | 43.2% | 58.6% | 48.8% | 76.9% | 47.8% | 66% | 18.6% | 35.8% |
